We go through 40 compounds from PubChem BioAssay (Tox21).

Results filed as inconclusive are left out. Unmarked numbers belong to inactive results. Calls of active or inactive are those of the source. The call rests on the fitted dose curve.
On the % scale 0 is the no-effect control and ±100 the full control effect; potency means the concentration at half of the fitted maximal effect.

The experiment is described as follows: p53 small molecule agonists, cell-based qHTS assay with rat liver microsomes: qHTS cell viability counter screen (AID 1963580). Further: nearly all actives have a fitted effect of over 45% in size. Particulars: p53RE-bla HCT-116 + rat microsomes, ATP viability, 16 h; series mostly up to 66 µM; activity change, negative = cytotoxicity: at the top concentration. The source says: National Center for Advancing Translational Sciences [NCATS]
Division of Preclinical Innovation [DPI]
U.S. Environmental Protection Agency [EPA]
National Institutes of Environmental Health Sciences [NIEHS]
National Toxicology Program [NTP]
U.S. Food and Drug Administration [FDA]
p53, a tumor suppressor protein, is activated following cellular insult, including DNA damage and other cellular stresses. The activation of p53 regulates cell fate by inducing DNA repair, cell cycle arrest, apoptosis, or cellular senescence. The activation of p53, therefore, is a good indicator of DNA damage and other cellular stresses. The CellSensor p53RE-bla HCT-116 cell line contains a stably integrated beta-lactamase reporter gene under control of the p53 response elements. The activation of the reporter gene under culture conditions can be detected by fluorescence intensity. This cell line was used to screen the Tox21 10K compound library in the condition of presence of rat liver microsomes and to identify agonists that activate the p53 signaling pathway after in vitro metabolic activation (Ooka et al., Archive of Toxicology 96:1975-1987, 2022). The cytotoxicity of the Tox21 compound library against the p53 RE-bla HCT-116 cell line was tested in parallel by measuring the intra cellular ATP content in the same wells.
Tox21 Assay Protocol Summary:
The p53RE-bla cells were dispensed at 4,000cells/3ul/well in 1536-well black-clear bottom plates. After the assay plates were incubated at 37 C, 5% CO2 incubator for 5 hours, 23 nL of compounds dissolved in DMSO, positive controls or DMSO only was transferred to the assay plate. Following compound addition, 3 uL of rat liver microsomes (Molecular Toxicology, Boone, NC) at final concentration of 0.5 mg/mL and 1uL of B-Nicotinamide adenine dinucleotide 2'-phosphate (NADPH) at final concentration of 0.5 mg/mL were transferred to the assay plate. The plates were incubated at 37 C for 16 hours. 1 uL of LiveBLAzer detection mixture was added to each well and the plates were incubated at room temperature in the dark for 2 h. Fluorescence intensity at 460 and 530 nm emission and 405 nm excitation were measured by an Envision plate reader. For cell viability readout that measures cytotoxicity, 4 ul/well of CellTiter-Glo reagent was added into the assay plates using a Flying Reagent Dispenser. After 30 min incubation at room temperature, the luminescence intensity in the plates was measured using a ViewLux plate reader.
On the technique in general: Quantitative high-throughput screening tests each substance at several concentrations.
`CC(C)(C)C(=O)C(=O)O`: the “activity change, negative = cytotoxicity” value was -3.51%.

For the compound `CN(C)CCN1CCOCC1`, the “activity change, negative = cytotoxicity” value was -2.62%.

With `CC(N)C12CC3CC(CC(C3)C1)C2` (stereo not given), the “activity change, negative = cytotoxicity” value is 1.32% [at 30.3 µM].

For `CCCCCCCCCCCCCCCCCC(=O)OCCCCCCCCCCCCCC(C)C`, the “activity change, negative = cytotoxicity” value was 0.479%.

Take `CC(C)=CCC/C(C)=C/COC=O`: the “activity change, negative = cytotoxicity” value was -1.85%.

In the case of `Nc1ccc(S(=O)(=O)NCc2ccccc2)cc1`, the “activity change, negative = cytotoxicity” value was 3.5% [at 30.3 µM].

On to `CCCCCC(=O)OCCc1ccccc1`, for which the “activity change, negative = cytotoxicity” value was 9.22%.

For the compound `CCC(=O)c1c(O)cc(O)cc1O`, the “activity change, negative = cytotoxicity” value is 2.78% [at 30.3 µM].

With `C[C@]1(Cn2ccnn2)[C@H](C(=O)O)N2C(=O)C[C@H]2S1(=O)=O`, the “activity change, negative = cytotoxicity” value was 8.44% [at 30.3 µM].

With `OCCCO`, the “activity change, negative = cytotoxicity” value was 3.66%.

For the compound `C[C@@H](CN1CC(=O)NC(=O)C1)N1CC(=O)NC(=O)C1`, the “activity change, negative = cytotoxicity” value is 7.29% [at 30.3 µM].

Regarding `c1ccc2c(CC3=NCCN3)cccc2c1`, the “activity change, negative = cytotoxicity” value was -11.1% [at 30.3 µM].

As for `Cc1cc2c(s1)Nc1ccccc1N=C2N1CCN(C)CC1`, the “activity change, negative = cytotoxicity” value was 14.2% [at 30.3 µM].

For the compound `Oc1ccc(Oc2ccccc2)cc1`, the “activity change, negative = cytotoxicity” value is -0.711%.

For `COCCc1ccccn1`, the “activity change, negative = cytotoxicity” value was 4.54% [at 30.3 µM].

As to `C[C@H](O)C(=O)Nc1c(I)c(C(=O)NC(CO)CO)c(I)c(C(=O)NC(CO)CO)c1I`, the “activity change, negative = cytotoxicity” value is -12.2% [at 30.3 µM].

As for `CC1=C(/C=C/C(C)=C/C=C/C(C)=C\C(=O)O)C(C)(C)CCC1`, the “activity change, negative = cytotoxicity” value was -0.174%.

In the case of `N#CCC(=O)NN`, the “activity change, negative = cytotoxicity” value was 1.86% [at 30.3 µM].

Regarding `COc1cccc(-c2ccc(/C=C\CN3CCCCCC3)cc2Cl)c1`, the Potency was 40.6 µM (active).

For the compound `OC1CCC(C2CCCCC2)CC1` (stereo not given), the “activity change, negative = cytotoxicity” value was 13.6%.

On to `CCOC(=O)COC(=O)c1ccccc1C(=O)OCC`, for which the “activity change, negative = cytotoxicity” value was 5.15%.

As to `O=C(CCCN1CCC(O)(c2ccc(Br)cc2)CC1)c1ccc(F)cc1`, the “activity change, negative = cytotoxicity” value was 0.481% [at 30.3 µM].

Consider `C1=CCC(c2ccccc2)CC1` (stereo not given), for which the “activity change, negative = cytotoxicity” value was 0.114%.

As for `Nc1cnn([C@@H]2O[C@H](CO)[C@@H](O)[C@H]2O)c(=O)n1`, the “activity change, negative = cytotoxicity” value is -17.2%.

Turning to `Cc1ccc2c(Cl)cc(Cl)c(O)c2n1`, the “activity change, negative = cytotoxicity” value was -0.514% [at 30.3 µM].

On to `C/C=C\C/C=C/CCCCCCCCOC(C)=O`, for which the “activity change, negative = cytotoxicity” value is -16.9%.

With `FC1(F)C(F)(F)C(F)(F)C2(F)C(F)(C1(F)F)C(F)(F)C(F)(F)C1(F)C(F)(F)C(F)(F)C(F)(F)C(F)(F)C12F` (stereo not given), the “activity change, negative = cytotoxicity” value is 6.01%.

For `CCNC(=O)N1CCN(CCCC(c2ccc(F)cc2)c2ccc(F)cc2)CC1`, the “activity change, negative = cytotoxicity” value is 0.0013% [at 30.3 µM].

As to `NCCOCCOCCN`, the “activity change, negative = cytotoxicity” value is -0.142%.

In the case of `NS(=O)(=O)Cc1noc2ccccc12`, the “activity change, negative = cytotoxicity” value was -3.73% [at 30.3 µM].

`Oc1ccccc1C=NCc1ccccc1`: the “activity change, negative = cytotoxicity” value was -11.3% [at 30.3 µM].

`COc1cc(O)cc(O)c1`: the “activity change, negative = cytotoxicity” value is 2.32% [at 30.3 µM].

For the compound `CN1CCN(c2c(F)cc3c(=O)c(C(=O)O)cn4c3c2OCN4C)CC1`, the activity change, negative = cytotoxicity is -2.46% [at 13.5 µM].

Consider `COc1ccc(C(=O)N2CCN(CC(=O)N3CCOCC3)CC2)cc1`, for which the “activity change, negative = cytotoxicity” value was 2.74% [at 30.3 µM].

Consider `C1CC(COCC2CO2)CCC1COCC1CO1` (stereo not given), for which the “activity change, negative = cytotoxicity” value was -12.2%.

As to `N[C@@H](Cc1cc(I)c(O)c(I)c1)C(=O)O`, the “activity change, negative = cytotoxicity” value is -4.78% [at 30.3 µM].

Consider `CCC1CCC(CCC(=O)O)C1` (stereo not given), for which the “activity change, negative = cytotoxicity” value is -3.56%.

In the case of `O=Cc1c2ccccc2c(Cl)c2ccccc12`, the “activity change, negative = cytotoxicity” value was 8.12% [at 30.3 µM].

Turning to `C[C@H](N)[C@H](O)c1cccc(O)c1`, the “activity change, negative = cytotoxicity” value was -0.663% [at 30.3 µM].

For `CC(C(=O)O)c1ccc(C(=O)c2ccccc2)s1` (stereo not given), the “activity change, negative = cytotoxicity” value was -7.89% [at 30.3 µM].
